Results: PubChem BioAssay (NCATS)
Records with an inconclusive call do not appear. A call without a number means that no potency is given here. Active and inactive are the calls of the source. Unless noted, calls come from the whole dose curve; as a rule, active = well fitted curve in the direction sought with a large enough effect; inconclusive = small, poorly fitted or top-dose-only effect, or another doubt; inactive = no such curve, though single readings can be large; an effect the other way counts as inactive or inconclusive.

Assays:
[1] = Confirmatory qHTS for VERO E6 Cytotoxicity Assay: Counterscreen for SARS-CoV-2 CPE Assay (AID 1508605; calls by dose curve; note: nearly all actives have a fitted effect of over 60% in size; note: potency is the fitted concentration of half-maximal effect)
[2] = Confirmatory qHTS for activators (rescue) of SARS-CoV-2 Cytopathic Effect (CPE) (AID 1508606; calls by dose curve; note: nearly all actives have a fitted effect of over 70% in size; note: potency is the fitted concentration of half-maximal effect)
[3] = target: Calcium and integrin-binding protein 1 (Homo sapiens) (UniProt Q99828); assay: Primary qHTS for Identification of Calcium Integrin Binding Protein 1 (CIB1) Competitor (AID 1508620);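 note: GST tagged CIB1 binding a fluorescein labelled alphaIIb integrin peptide tracer; top concentration of the series differs between compounds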
Sequence of Calcium and integrin-binding protein 1 (Homo sapiens) (Q99828 whole entry, looked up): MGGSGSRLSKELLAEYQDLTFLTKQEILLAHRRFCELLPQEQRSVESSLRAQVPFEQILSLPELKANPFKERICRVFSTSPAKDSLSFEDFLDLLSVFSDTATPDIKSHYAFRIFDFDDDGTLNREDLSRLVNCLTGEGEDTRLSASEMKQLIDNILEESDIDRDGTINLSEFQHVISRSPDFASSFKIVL
Outline: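 CIB1-GST (1 uM final) and compound incubated 15 min at room temperature before adding FITC-alphaIIb peptide tracer (100 nM final). Competition for binding read by fluorescence polarization (ex 480, em 540) after another 15 min at room temperature.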

[4] = VSVG counterscreen qHTS to identify inhibitors of SARS-CoV-2 cell entry (AID 1645847; calls by dose curve; note: potency is the fitted concentration of half-maximal effect; nearly all actives have a fitted effect of over 65% in size)
Outline: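 HEK293-ACE2 cells (Expi293F, human ACE2) pretreated 1 h with compound, then infected with MLV-based VSV-G pseudotyped particles for 48 h at 37 C; luciferase luminescence normalized to VSV-G PP and bald PP wells.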

[5] = NCATS anti-infectives library activity on HEK293 viability as a counter-qHTS vs the C. elegans viability qHTS (AID 1745854);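 note: potency is the fitted concentration of half-maximal effect; HEK293 cells exposed to compounds for 24 hr before the viability read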
Outline: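 Compound titrations (final up to 41.7 uM) were incubated with HEK293 cells for 24 hr at 37C under 5% CO2. Viable cells were quantified with CellTiter-Glo after 10 min at ambient temperature.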

[6] = NCATS anti-infectives library activity on the primary C. elegans qHTS viability assay (AID 1745855; calls by dose curve; note: potency is the fitted concentration of half-maximal effect)
Outline: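 Titration-based screen in worms: eggs hatched overnight in M9, L1 larvae fed TOP10 capsules in S medium with compound, incubated 21 °C for 7 days; fluorescent objects gated by size and intensity at days 0, 3 and 7.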

[7] = target: Lysosomal acid glucosylceramidase (Homo sapiens) (UniProt P04062); assay: Glucocerebrosidase-p2 (AID 348; in the data active = potency below about 10 µM; note: potency is the fitted concentration of half-maximal effect); settings: purified GBA, blue fluorogenic substrate, 40 min
Sequence of Lysosomal acid glucosylceramidase (Homo sapiens) (P04062 whole entry, looked up): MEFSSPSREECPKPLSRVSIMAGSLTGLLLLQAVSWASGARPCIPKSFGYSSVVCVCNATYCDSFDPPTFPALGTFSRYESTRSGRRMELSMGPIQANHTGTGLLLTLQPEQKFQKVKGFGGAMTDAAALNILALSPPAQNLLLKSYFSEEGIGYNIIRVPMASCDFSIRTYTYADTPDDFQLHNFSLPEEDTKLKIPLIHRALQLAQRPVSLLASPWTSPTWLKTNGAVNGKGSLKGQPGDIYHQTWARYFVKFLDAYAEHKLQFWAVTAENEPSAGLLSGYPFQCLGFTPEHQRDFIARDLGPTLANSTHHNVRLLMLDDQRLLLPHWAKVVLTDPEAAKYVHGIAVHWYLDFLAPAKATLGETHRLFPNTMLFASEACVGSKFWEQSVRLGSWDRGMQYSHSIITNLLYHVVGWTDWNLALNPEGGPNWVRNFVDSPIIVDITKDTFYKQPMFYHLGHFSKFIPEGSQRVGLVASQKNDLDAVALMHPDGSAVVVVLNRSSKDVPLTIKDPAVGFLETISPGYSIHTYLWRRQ
Outline: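 Normal human glucocerebrosidase (0.2 nM) with blue fluorogenic substrate (80 uM final) in citrate/phosphate pH 5.9 with 10mM sodium taurocholate, 0.01% tween-20; 40 min RT, NaOH/glycine stop; fluorescence Ex 365/Em 440; AC50 from a titration from 0.6 nM upwards.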

[8] = AP1 Signaling Pathway (AID 357; active = well fitted curve in either direction with a large enough effect, not every such curve was filed as active;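 note: ME-180 reporter cells stimulated with EGF at its EC50 level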)
Outline: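 In this screen, ME-180 cells in Opti-MEM with 0.5% dialyzed FBS received EC50 EGF and compound titrations for 5 h. AP-1 reporter beta-lactamase was detected via CCF4 ratio, giving AC50 for positive and negative modulators.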

[9] = target: Cytochrome P450 1A2 (Homo sapiens) (UniProt P05177); assay: p450-cyp1a2 (AID 410; calls by dose curve)
Sequence of Cytochrome P450 1A2 (Homo sapiens) (P05177 whole entry, looked up): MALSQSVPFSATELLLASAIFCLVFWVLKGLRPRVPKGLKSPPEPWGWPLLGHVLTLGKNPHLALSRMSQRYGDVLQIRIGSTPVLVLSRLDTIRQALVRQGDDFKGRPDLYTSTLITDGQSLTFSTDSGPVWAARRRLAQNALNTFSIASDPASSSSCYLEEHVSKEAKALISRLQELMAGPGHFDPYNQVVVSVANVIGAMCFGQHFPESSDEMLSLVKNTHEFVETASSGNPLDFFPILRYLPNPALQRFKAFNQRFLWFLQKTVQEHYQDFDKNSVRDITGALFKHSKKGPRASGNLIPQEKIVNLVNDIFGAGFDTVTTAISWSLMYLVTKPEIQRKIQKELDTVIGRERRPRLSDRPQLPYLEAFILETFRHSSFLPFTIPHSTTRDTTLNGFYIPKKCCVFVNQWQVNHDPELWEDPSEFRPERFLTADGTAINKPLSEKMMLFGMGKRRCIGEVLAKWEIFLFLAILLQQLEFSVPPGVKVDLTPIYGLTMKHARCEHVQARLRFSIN
Outline: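 Read-out is luminescence from luciferin produced by CYP1A2 demethylation of Luciferin-ME (100uM, at Km). Detection reagent stopped the 60 min NADPH-dependent reaction; signals were normalized to 57 uM furafylline.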

[10] = Stat Signaling Pathway (AID 446; active = well fitted curve in either direction with a large enough effect, not every such curve was filed as active;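 note: ME-180 cervical cancer cells given 40 pM IL-6 alongside compound; SIE-controlled beta-lactamase reporter measured as 460/530 nm FRET emission ratio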)
Outline: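 Overnight-plated ME-180 cells bearing a STAT Inducible Element beta-lactamase reporter; 5 h co-exposure to compound and 40 pM IL-6; values normalized to 300 pM IL-6 and 125 nM JAK inhibitor controls.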

[11] = target: Glucocorticoid receptor (Homo sapiens) (UniProt P04150); assay: GR-EFC Redistribution (AID 451; calls by dose curve; note: potency is the fitted concentration of half-maximal effect); settings: CHO-K1 GR-EFC translocation, beta-gal luminescence, 2 h
Sequence of Glucocorticoid receptor (Homo sapiens) (P04150 whole entry, looked up, the tested form may be a part): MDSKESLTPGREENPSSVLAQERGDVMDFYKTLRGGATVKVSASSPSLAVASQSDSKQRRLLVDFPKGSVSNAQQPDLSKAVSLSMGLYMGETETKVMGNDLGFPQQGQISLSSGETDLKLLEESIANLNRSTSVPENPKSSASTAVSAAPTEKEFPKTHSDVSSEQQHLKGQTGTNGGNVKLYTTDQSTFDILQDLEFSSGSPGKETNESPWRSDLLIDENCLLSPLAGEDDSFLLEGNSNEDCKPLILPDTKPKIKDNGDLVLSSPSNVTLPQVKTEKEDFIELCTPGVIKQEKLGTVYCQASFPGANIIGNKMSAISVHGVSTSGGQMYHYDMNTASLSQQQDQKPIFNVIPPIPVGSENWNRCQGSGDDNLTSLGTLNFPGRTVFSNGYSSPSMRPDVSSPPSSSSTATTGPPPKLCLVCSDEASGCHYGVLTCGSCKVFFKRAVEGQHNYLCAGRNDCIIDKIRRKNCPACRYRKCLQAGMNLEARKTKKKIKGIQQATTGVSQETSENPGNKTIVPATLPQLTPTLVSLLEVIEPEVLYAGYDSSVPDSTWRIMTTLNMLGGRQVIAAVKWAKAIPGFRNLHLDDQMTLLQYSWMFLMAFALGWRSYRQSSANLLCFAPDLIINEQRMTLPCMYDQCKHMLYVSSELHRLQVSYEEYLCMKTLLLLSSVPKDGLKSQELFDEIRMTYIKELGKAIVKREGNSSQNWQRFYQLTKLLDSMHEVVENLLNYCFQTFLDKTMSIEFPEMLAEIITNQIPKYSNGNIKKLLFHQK
Outline: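 Translocation of GR-ED fusion to nuclear EA restores b-gal, read by luminescence after 1 h room-temperature detection. Engineered CHO-K1 biosensor cells, 1,000/well, exposed 2 h at 37 C to titrations up to 46 uM final.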

[12] = target: Mitogen-activated protein kinase 10 (Mus musculus) (UniProt Q61831); assay: JNK3 AlphaScreen Assay (AID 530; active = well fitted curve in either direction with a large enough effect, not every such curve was filed as active;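 note: kinase came from lysate of stimulated human HepG2 cells; signal reports phosphorylation of biotinylated GST-cJun 1-79 at Ser73 with 10 µM ATP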)
Outline: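 Kinase buffer: 20 mM Tris-HCl pH 7.6, 10 mM MgCl2, 1 mM DTT, 0.1 mM Na3VO4, 0.01% Tween-20; ATP 10 uM. Substrate biotin-GST-cJun(1-79), enzyme from activated HepG2 lysates. Detection by Ser73 phospho-antibody AlphaScreen.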

[13] = target: 3',5'-cyclic-AMP phosphodiesterase 4B (Homo sapiens) (UniProt Q07343); assay: qHTS Assay for Inhibitors of PDE-IV (AID 607; active = well fitted activation curve with a large enough effect in the main read-out, with a control signal flat, not every such curve was filed as active)
Sequence of 3',5'-cyclic-AMP phosphodiesterase 4B (Homo sapiens) (Q07343 whole entry, looked up): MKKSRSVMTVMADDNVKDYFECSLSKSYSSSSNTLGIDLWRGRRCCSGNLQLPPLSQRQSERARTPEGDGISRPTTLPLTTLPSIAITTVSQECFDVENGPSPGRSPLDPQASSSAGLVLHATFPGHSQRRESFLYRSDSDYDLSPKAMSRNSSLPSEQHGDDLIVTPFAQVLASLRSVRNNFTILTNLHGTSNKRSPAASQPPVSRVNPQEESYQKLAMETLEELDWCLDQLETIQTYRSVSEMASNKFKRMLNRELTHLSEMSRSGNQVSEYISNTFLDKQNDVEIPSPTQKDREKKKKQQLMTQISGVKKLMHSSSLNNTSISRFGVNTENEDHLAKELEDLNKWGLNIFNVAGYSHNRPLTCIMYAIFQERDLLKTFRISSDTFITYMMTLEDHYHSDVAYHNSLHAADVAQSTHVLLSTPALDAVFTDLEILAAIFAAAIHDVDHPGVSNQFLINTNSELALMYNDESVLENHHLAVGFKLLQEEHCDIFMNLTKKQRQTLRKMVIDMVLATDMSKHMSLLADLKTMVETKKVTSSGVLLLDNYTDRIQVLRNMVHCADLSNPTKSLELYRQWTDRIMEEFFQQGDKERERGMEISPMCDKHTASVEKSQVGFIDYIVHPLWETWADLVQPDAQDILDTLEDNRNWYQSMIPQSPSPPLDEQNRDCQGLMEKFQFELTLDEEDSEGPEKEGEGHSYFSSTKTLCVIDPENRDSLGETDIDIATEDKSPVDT
Outline: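 Live HEK293 cells with a modified cyclic nucleotide-gated (CNG) channel report intracellular cAMP via membrane-potential dye fluorescence (ex 535/em 590 nm). Endogenous PDE-IV was targeted. Compounds were tested at up to 22.9 uM final; RO 20-1724 100 uM served as control.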

[14] = target: Cytochrome P450 3A4 (Homo sapiens) (UniProt P08684); assay: qHTS Assay for Activators of Cytochrome P450 3A4 (AID 885); note: nearly all actives have a fitted effect of over 65% in size
Sequence of Cytochrome P450 3A4 (Homo sapiens) (P08684 whole entry, looked up): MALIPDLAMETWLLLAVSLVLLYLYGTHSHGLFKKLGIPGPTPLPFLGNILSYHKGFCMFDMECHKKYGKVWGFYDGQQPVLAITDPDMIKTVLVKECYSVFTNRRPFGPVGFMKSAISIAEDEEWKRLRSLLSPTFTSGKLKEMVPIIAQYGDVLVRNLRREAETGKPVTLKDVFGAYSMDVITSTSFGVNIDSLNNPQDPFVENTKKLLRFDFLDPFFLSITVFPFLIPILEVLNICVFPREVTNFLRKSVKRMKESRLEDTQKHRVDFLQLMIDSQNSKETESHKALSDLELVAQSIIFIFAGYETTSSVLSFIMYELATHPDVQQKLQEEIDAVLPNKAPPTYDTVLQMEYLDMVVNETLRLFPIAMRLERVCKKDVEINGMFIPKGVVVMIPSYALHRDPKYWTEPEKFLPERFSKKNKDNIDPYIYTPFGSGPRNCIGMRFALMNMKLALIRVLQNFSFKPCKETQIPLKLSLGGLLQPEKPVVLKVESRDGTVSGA
Outline: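 Using 20nM recombinant human CYP3A4 in potassium phosphate (200mM), substrate Luciferin-PPXE at 25uM, luminescent luciferin detection followed a 60-min RT NADPH reaction; data scaled to 57 uM ketoconazole.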

[15] = qHTS Assay for Lipid Storage Modulators (AID 1519; calls by dose curve); settings: Drosophila S3 cells, BODIPY lipid droplet/cell ratio, laser cytometry, cells loaded with oleic acid
Outline: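 Cells seeded at 5,000 per well were treated with compounds over a concentration series and loaded with oleic acid (400 uM, as added). Lipid droplet fluorescence (488 nm excitation, 500-530 nm channel) was read by laser-scanning cytometry and normalized to 20 uM Triacsin C.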

[16] = Confirmatory qHTS for small molecule stabilizers of the endoplasmic reticulum resident proteome: Secreted ER Calcium Modulated Protein (SERCaMP) assay (AID 1508628); note: potency is the fitted concentration of half-maximal effect; nearly all actives have a fitted effect of over 40% in size
Outline: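 GLuc-SERCaMP-expressing SH-SY5Y cells, pretreated 16 h with compound, are challenged with thapsigargin to empty ER calcium stores; after 4 h, coelenterazine is added directly to the medium and luminescence is imaged.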

[17] = Counterscreen qHTS for small molecule stabilizers of the endoplasmic reticulum resident proteome: GLuc-NoTag assay (AID 1508627);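 note: SH-SY5Y cells given compound then 100 nM thapsigargin to empty ER calcium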
Outline: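 Counterscreen line: SH-SY5Y-GLuc-NoTag cells, treated with compound 19 hr before a 4 hr, 100 nM thapsigargin calcium depletion. Secreted Gaussia luciferase in the medium was measured by luminescence after coelenterazine was added (0.07x final), with cells unlysed.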

[18] = Primary qHTS for small molecule stabilizers of the endoplasmic reticulum resident proteome: Secreted ER Calcium Modulated Protein (SERCaMP) assay (AID 1508630)
Outline: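 The SH-SY5Y reporter protocol was run at 3 concentrations up to 38.3 uM (primary) or 11 concentrations (follow-up): 16 h compound, 100 nM thapsigargin for 4 h, then extracellular luciferase luminescence.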

SMILES: C/C1=C\CCC2=CC(OC2=O)C(C)(C)/C=C/C1=O (centres undefined)
- Potency [1]: inactive
- Potency [2]: 10 µM (active)

SMILES: CCCCCCCCC(=O)N[C@H](CN1CCCC1)[C@H](O)c1ccc2c(c1)OCCO2
- Potency [1]: inactive
- Potency [2]: 8.91 µM (active)

SMILES: Cc1ccc(NCCN(C)CCNc2ccnc3cc(Cl)ccc23)c2c(=O)c3ccccc3sc12
- Potency [1]: inactive
- Potency [2]: inactive

SMILES: COC(=O)Nc1cc(Nc2cc(NC3CC3)c3ncc(C#N)n3n2)c(Cl)c(N2CCN(C)CC2)c1
- Potency [1]: 2.51 µM (active)
- Potency [2]: inactive

SMILES: N#Cc1c(-c2cccc(-c3no[n+]([O-])c3C#N)c2)no[n+]1[O-]
- outcome [3]: inactive

SMILES: CCOC(=O)C1CCN(C(=O)C2(NC(=O)Nc3ccccc3Cl)CCCC2)CC1
- outcome [3]: inactive

SMILES: OC1CCC(Oc2cccc3cnc(Nc4ccc5nc[nH]c5c4)nc23)CC1 (centres undefined)
- Potency [4]: 0.341 µM (active)

SMILES: COC(=O)[C@]1(C)CC[C@]2(C)CC[C@]3(C)C4=CC=C5C(=CC(=O)C(O)=C5C)[C@]4(C)CC[C@@]3(C)[C@@H]2C1
- Potency [5]: 1.12 µM (active)
- Potency [6]: 9.16 µM (active)

SMILES: O=S(=O)(Nc1ccc(-c2ccccc2)cc1)c1ccc(NCc2cccc(Cl)c2O)cc1
- outcome [3]: inactive

SMILES: c1cc(N2CCCC3(CCNCC3)C2)ccn1
- Potency [7]: > 11.4 µM (inactive)
- outcome [8]: inactive
- Potency [9]: inactive
- outcome [10]: inactive
- Potency [11]: > 46 µM (inactive)
- outcome [12]: inactive
- Potency [13]: inactive
- Potency [14]: inactive
- activity change, negative = inhibition ([15]; at 57.5 µM (top of the series)): 4.41% (inactive)
- max response ([15]; measured here: cell count channel max response): 13.5%
- max response ([15]; measured here: lipid channel max response): 21.3%
- Potency [16]: 14.1 µM (active)

SMILES: CC(C)C1C(=O)N2CCC[C@H]2[C@]2(O)O[C@](NC(=O)[C@@H]3C=C4c5cccc6[nH]cc(c56)C[C@H]4N(C)C3)(C(C)C)C(=O)N12 (some centres undefined)
- outcome [17]: inactive
- Potency [16]: 31.6 µM (active)

SMILES: O=C(O)c1ccc(O)c2ncc(N3CCCNCC3)cc12
- outcome [3]: inactive

SMILES: Cn1cc(P(=S)(c2ccccc2)c2ccccc2)c2ccccc21
- outcome [3]: inactive

SMILES: CC[C@]12CCCN3CCC4(c5ccccc5NC4C(C(=O)O)C1)C32 (some centres undefined)
- outcome [18]: inactive

SMILES: CCOc1ccc(CCNC(=O)c2cc3ccncc3n2Cc2cccc(C)c2)cc1OCC
- outcome [3]: inactive

SMILES: C[n+]1cc(P(=S)(c2ccccc2)c2ccccc2)n2ccccc21
- outcome [3]: inactive

SMILES: CCOc1ccc(CCNC(=O)c2ccccc2)cc1OCC
- outcome [3]: inactive
